Compound activity deposited in PubChem by National Center for Advancing Translational Sciences (NCATS).
Most compounds without a hit are left out; they make up all but 5% or so of the library.
LmPK inh = qHTS Assay for Inhibitors of Leishmania Mexicana Pyruvate Kinase (LmPK) | purified LmPK, Kinase-Glo ATP luminescence, 1 h | 290,000 tested, 0.37% active | Potency, µM (series often up to 57.5 µM), for inactives: at the top dose activity change, negative = inhibition, usual class: inhibitors; also: potency is read from the fitted curve at half-maximal effect
Target sequence (Q27686 whole entry, looked up): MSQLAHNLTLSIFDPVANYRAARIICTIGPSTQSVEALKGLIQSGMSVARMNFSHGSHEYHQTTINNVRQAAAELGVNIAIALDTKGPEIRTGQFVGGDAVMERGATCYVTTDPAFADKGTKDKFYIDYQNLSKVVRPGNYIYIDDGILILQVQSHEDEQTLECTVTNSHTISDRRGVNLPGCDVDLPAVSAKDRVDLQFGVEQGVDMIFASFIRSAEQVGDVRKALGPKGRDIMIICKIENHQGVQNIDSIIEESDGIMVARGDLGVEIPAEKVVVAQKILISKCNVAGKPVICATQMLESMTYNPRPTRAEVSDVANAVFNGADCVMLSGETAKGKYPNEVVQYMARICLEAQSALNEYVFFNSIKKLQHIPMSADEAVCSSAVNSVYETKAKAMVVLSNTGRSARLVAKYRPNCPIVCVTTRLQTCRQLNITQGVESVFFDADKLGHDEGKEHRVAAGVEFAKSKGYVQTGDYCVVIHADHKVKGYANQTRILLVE
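qHTS format; LmPK 0.1 nM; substrates PEP 0.5 mM and ADP 0.1 mM. One-hour room-temperature incubation, then coupled luciferase luminescence; 0.5 nM enzyme wells mark activation.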
Tb PYK inh = qHTS of Trypanosoma Brucei Inhibitors; pyruvate kinase (Trypanosoma brucei), Q57TT1; TbPYK enzyme, Kinase-Glo Plus ATP luminescence, 45 min; Potency, µM (doses to about 76.8 µM), without a hit: top-dose activity, negative = inhibition, hits mostly inhibitors; 410,000 tested, 0.12% active; AID 624173, 2012; also: potency is read from the fitted curve at half-maximal effect; nearly all actives have a fitted effect of over 50% in size
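Luminescent Kinase-Glo Plus end-point after 45 min room-temperature reaction of T. brucei pyruvate kinase started with 130 uM ADP (final). Buffer TEA 50 mM pH 7.2 with KCl, MgCl2, BSA, Tween-20; titration-based qHTS with fitted concentration-effect curves.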
VACV mCherry inh = qHTS for Stage-Specific Inhibitors of Vaccinia Orthopoxvirus: mCherry Reporter Primary qHTS; Potency, µM (doses to about 36.5 µM), inactives show at the top dose activity change, negative = inhibition, most hits filed as inhibitors; AID 720579, 2013; Vaccinia virus mCherry reporter infection, fluorescence; 310,000 tested, 0.63% active; calls by dose curve; tested in A549 cells; also: potency is read from the fitted curve at half-maximal effect; nearly all actives have a fitted effect of over 35% in size
HCMV inh = qHTS Assay for inhibitors of the human cytomegalovirus (HCMV); HFF cells, HCMV-luciferase reporter, 72 h; stronger effect = lower value; activity change, negative = inhibition, % at 57.5 µM; 410,000 tested, 4.5% active; AID 1259415, 2018; in the data active = activity change below about -60%; inconclusive = no clear call, values can overlap the other calls; inactive = above about -39%
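Two compound doses tested in HFFs infected with HCMV-luciferase, MOI 1 PFU/cell, 72 h at 37C. Lysate luminescence read with OneGlo; data normalized against buffer-only and 10uM Salinomycin inhibitor controls.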
VACV Venus inh = qHTS for Stage-Specific Inhibitors of Vaccinia Orthopoxvirus: Venus Reporter Primary qHTS; Vaccinia virus Venus reporter expression, fluorescence; Potency, µM (doses to about 36.5 µM), inactives show at the top dose activity change, negative = inhibition, most hits filed as inhibitors; 330,000 tested, 0.46% active; calls by dose curve; tested in A549 cells; also: potency is read from the fitted curve at half-maximal effect; nearly all actives have a fitted effect of over 30% in size
The depositor's hits bear a star; i = inactive; ? = inconclusive; nt = no result shown; [ ] = remark or other dose. Unless noted, calls follow the shape of the dose curve; as a rule, active = well fitted curve in the direction sought with a large enough effect; inconclusive = small, poorly fitted or top-dose-only effect, or another doubt; inactive = no such curve, though single readings can be large; an effect the other way counts as inactive or inconclusive. % is scaled to controls: 0 for no effect and ±100 for the full control effect.

SMILES | LmPK inh | Tb PYK inh | VACV mCherry inh | HCMV inh | VACV Venus inh
Cn1nnnc1SCCNCc1ccc(OCc2ccccc2Cl)cc1 | nt | -12.6% | i | -104.7* | -18.6%
Cn1c(/C=C/c2ccccc2)nc2ccccc21 | 5.01µM* | ? | -2.1% | ? | -20.3%
COc1cc(OC)cc(-c2n[nH]c(=S)n2-c2cc(OC)ccc2OC)c1 | 3.55µM* | ? | nt | 75.6 | nt
CC(C)c1ccc(Nc2ncc3c(n2)CCN(C(=O)Nc2ccc(F)c(Cl)c2)C3)cc1 | nt | 3.1% | -29.4% | -75.3* | ?
CCc1nc(C#N)c(N2CCCCC2)o1 | -5.0% | 2.0% | -10.8% | -33.1 | 0.0%
CC(C)(C)c1ccc(C2=CC(c3ccccc3F)n3ncnc3N2)cc1 (stereo not given) | nt | -3.6% | -7.3% | 0.0 | -17.4%
COc1ccc(-c2noc(CNC(=O)c3ccccc3Br)n2)cc1 | nt | 1.4% | -8.3% | -62.9* | -6.7%
CCCCNC(=O)[C@]1(C)CCC[C@@]2(C)C3CC[C@@]4(C)C[C@]3(CCC21)CC4=O (stereo not given in full) | nt | 0.0% | i | -23.5 | -8.2%
C=C1CCC[C@]2(C)C[C@H]3OC(=O)C(CN4CCOCC4)[C@H]3C[C@@H]12 (stereo not given in full) | 5.2% | -1.9% | nt | ? | nt
Cc1cccc(N(CC(=O)Nc2ccccc2-c2ccccc2)S(=O)(=O)c2ccccc2)c1C | 2.0% | -6.4% | ? | -61.3* | -24.7%
Cc1ccc(-c2cc(C(F)F)n3ncc(C(=O)Nc4c(C)nn(Cc5ccccc5Cl)c4C)c3n2)cc1 | 1.4% | 0.5% | ? | -95.4* | -24.2%
CCCN(C(=O)C1CSC2(C)CCC(=O)N12)c1c(N)n(Cc2ccccc2)c(=O)[nH]c1=O (stereo not given) | nt | 1.5% | -11.1% | -37.5 | -18.7%
O=C(NCc1ccccc1)C1Cc2c(-c3cccc(F)c3)ccnc2O1 (stereo not given) | nt | -3.2% | -24.9% | -69.0* | ?
Cc1[nH]n(-c2nc(-c3ccccc3F)cc(=O)[nH]2)c(=O)c1CCO | -2.7% | 0.0% | -2.4% | -25.1 | -4.5%
O=C1NC(O)(c2ccccc2)Oc2ccccc21 (stereo not given) | nt | 7.2% | nt | 12.4 | nt
O=C(CSc1nc2ccccc2c(=O)n1-c1ccc(F)cc1)Nc1ccc2c(c1)CCC2 | 2.2% | -0.6% | i | -68.2* | -10.1%
CC(=O)N1CCN(c2ccc(NC(=O)c3ccc(C(C)(C)C)cc3)cc2)CC1 | 1.2% | -18.3% | -20.0% | -85.6* | ?
CCCc1nc2ccc(C)cn2c1Cc1ccccc1C(F)(F)F | nt | -0.5% | 6.4% | -69.1* | -8.5%
O=C1C2CCCN2C(c2ccc(F)cc2)N1c1ccc(Cl)cc1 (stereo not given) | 0.7% | -5.4% | -5.1% | -77.1* | -0.9%
Cc1cc(=O)n2nc(N3CCCC(C(=O)NCc4ccccc4C)C3)sc2n1 (stereo not given) | 0.2% | 0.2% | -2.2% | -11.1 | -8.4%
N/C(=N\OC(=O)N1CCOCC1)c1ccccc1 | -22.6% | -7.6% | i | ? | -25.9%
Cc1c(CCC(=O)O)c(=O)oc2cc3occ(-c4ccc(F)cc4)c3cc12 | -5.1% | -6.3% | i | -12.3 | -16.2%
CC(=O)N1CCc2c(sc(NC(=O)c3ccc([N+](=O)[O-])o3)c2C(N)=O)C1 | nt | ? | 1.78µM* | -101.0* | 5.01µM*
CCN(CC)c1ccc(NC(=O)c2ccc(NC(=O)C3CCCO3)cc2)c(C)c1 (stereo not given) | -1.4% | -18.9% | nt | ? | nt
CC12CCC(=O)C=C1CCC1C2CCC2(C)C(c3csc(N)n3)CCC12 (stereo not given) | nt | -1.4% | i | -93.0* | -27.1%
SMILES | LmPK inh | Tb PYK inh | VACV mCherry inh | HCMV inh | VACV Venus inh
O=C(CSc1nnc(-c2cccnc2)o1)Nc1ccc(F)cc1 | nt | 2.2% | -8.3% | -76.1* | -16.9%
COc1cccc2c1C(=N)c1c(O)c3c(c(O)c1C2=O)CC(O)(C(C)=O)CC3OC1CC(N)C(O)C(C)O1 (stereo not given) | nt | -26.8% | 150.3% | nt | ?
O=C(c1cnc(N2CCN(c3ccccn3)CC2)c2ccccc12)N1CCN(c2cccc(Cl)c2)CC1 | 1.8%[11.5 µM] | -0.8% | ? | -94.1* | ?
CCCCCC(/C=N/Nc1ccc(S(=O)(=O)N2CCOCC2)cc1[N+](=O)[O-])=C\c1ccccc1 | -7.8% | -7.2% | nt | -95.6* | nt
COc1ccc(Br)cc1/C=N/NS(=O)(=O)c1ccccc1 | nt | 4.9% | -19.9% | -86.6* | ?
CC(=O)N1CCN(c2ccc(NC(=O)c3cccc(Cl)c3Cl)cc2)CC1 | -2.2% | 1.4% | -15.2% | -34.6 | -16.6%
O=C(N/N=C/c1ccc(O)cc1)c1cc(-c2ccccc2)nc2ccccc12 | 2.1% | 1.5% | nt | -76.5* | nt
O=C(NN=C1CCCC1)c1n[nH]c2c1CCC2 | -16.2% | -7.4% | ? | -6.8 | ?
COc1cc(/C=N/NC(=O)c2cc(-c3ccccc3)nc3ccccc23)ccc1O | -6.7% | -9.3% | -23.8% | -67.2* | -6.0%
Cc1ccc(NC(=O)c2ccc(OC(F)F)cc2)cc1S(=O)(=O)N(C)C | -1.2% | -3.9% | ? | -95.1* | -20.6%
O=C(Cc1ccc(Cl)cc1)N1CCc2ccccc2C1 | nt | 4.0% | nt | 47.0 | nt
Cc1noc2ncnc(N3CCN(c4cccc(Cl)c4)CC3)c12 | 1.7% | -0.1% | nt | -71.6* | nt
O=C1CC(/C=C/c2ccc(Cl)cc2)=Nc2ccccc2N1 | -0.4% | 3.4% | nt | -91.3* | nt
CC(C)NC(=O)CN1C(=O)COc2ccc(S(=O)(=O)N3CCCCCC3)cc21 | nt | -0.1% | -0.6% | 11.7 | -3.3%
Cc1csc(SCC(=O)Nc2cccc(C)c2C)n1 | nt | 2.6% | i | -63.5* | -11.3%
COc1nc2c(C)cccc2cc1-c1noc(-c2ccncc2)n1 | -3.1% | nt | nt | nt | nt
O=C(COC(=O)Cc1ccc(F)cc1)NCCc1ccccc1 | nt | 0.0% | -6.6% | -29.7 | -12.3%
O=C(NCCc1ccccc1)c1ccc2c(c1)N(Cc1ccc(F)cc1)C(=O)CS2 | nt | -9.4% | -3.1% | -1.8 | -17.4%
O=C(O)C1(P(=O)(c2ccccc2)c2ccccc2)CCC1 | 1.5% | -6.2% | nt | 5.3 | -6.0%
O=[N+]([O-])c1ccc2nc(-c3ccccc3)oc2c1 | 13.0% | 0.7% | -29.9% | 38.0 | -29.1%
C=CCn1c(C)cc(C(=O)COC(=O)[C@@H](NC(=O)c2ccccc2Cl)C(C)C)c1C | -10.4% | -0.3% | -21.9% | -20.7 | -12.9%
CC1CN(c2ccc([N+](=O)[O-])c(NCCOc3ccccc3)c2)CCN1 (stereo not given) | 1.4% | -7.1% | ? | 39.1 | 11.2µM*
